Data as given in ChEMBL document CHEMBL1201862, “PubChem BioAssay data set” (2004).
Among all 400,000 compounds or so, about 2,100 (0.53%) were called active. Roughly 14% stayed inconclusive and do not appear here. The rule behind the calls is not given here. This excerpt belongs to a sample that is enriched for actives.

Each compound was assayed against Ataxin-2 (Homo sapiens) (UniProt Q99700) (assay: qHTS for Inhibitors of ATXN expression.).
Format: functional

Ataxin-2 (Homo sapiens), sequence (Q99700 whole entry): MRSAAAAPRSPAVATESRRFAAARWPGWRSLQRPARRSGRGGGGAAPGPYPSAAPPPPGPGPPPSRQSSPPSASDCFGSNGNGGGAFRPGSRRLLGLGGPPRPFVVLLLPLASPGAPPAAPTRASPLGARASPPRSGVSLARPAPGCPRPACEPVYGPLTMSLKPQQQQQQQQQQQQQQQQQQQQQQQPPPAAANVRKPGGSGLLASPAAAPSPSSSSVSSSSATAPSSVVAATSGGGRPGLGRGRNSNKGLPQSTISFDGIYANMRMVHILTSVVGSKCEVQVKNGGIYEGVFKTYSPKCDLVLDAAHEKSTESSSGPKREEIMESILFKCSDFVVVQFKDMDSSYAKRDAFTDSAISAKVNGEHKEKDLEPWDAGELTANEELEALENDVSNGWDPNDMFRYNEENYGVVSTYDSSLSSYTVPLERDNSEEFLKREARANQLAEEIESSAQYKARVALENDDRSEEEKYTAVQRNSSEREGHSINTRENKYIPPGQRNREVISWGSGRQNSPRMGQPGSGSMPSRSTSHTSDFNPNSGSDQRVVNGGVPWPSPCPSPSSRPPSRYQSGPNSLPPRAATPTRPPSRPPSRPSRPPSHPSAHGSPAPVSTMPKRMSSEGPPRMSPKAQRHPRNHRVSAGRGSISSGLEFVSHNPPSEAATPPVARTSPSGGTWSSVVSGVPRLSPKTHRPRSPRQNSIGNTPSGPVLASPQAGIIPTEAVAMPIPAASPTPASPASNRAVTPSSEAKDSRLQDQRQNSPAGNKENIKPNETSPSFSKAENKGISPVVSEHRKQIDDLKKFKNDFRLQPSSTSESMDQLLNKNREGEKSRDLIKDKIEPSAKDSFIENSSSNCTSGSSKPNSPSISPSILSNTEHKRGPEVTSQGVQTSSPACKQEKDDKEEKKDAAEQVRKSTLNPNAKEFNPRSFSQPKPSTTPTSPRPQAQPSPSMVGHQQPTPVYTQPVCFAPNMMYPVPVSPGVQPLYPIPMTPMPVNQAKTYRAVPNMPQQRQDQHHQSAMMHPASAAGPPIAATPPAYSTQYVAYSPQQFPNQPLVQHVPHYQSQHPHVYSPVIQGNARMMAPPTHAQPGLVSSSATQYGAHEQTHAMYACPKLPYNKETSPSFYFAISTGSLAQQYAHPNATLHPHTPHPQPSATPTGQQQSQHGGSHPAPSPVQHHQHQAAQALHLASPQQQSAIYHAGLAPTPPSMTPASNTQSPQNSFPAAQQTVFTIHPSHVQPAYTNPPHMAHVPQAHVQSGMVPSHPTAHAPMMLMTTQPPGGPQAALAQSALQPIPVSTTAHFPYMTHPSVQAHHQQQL

| SMILES | Potency |
| --- | --- |
| COc1cccc(/C=N/n2c(SC)nnc2-c2ccccc2)c1O | inactive |
| COc1ccc(-c2ccc(CN3C(C)C(=O)N(Cc4cn(CCC5OCCO5)nn4)CCS3(=O)=O)cc2)cc1 (stereo unspecified) | 35.5 µM (active) |
| O=C(C1CCCO1)N(c1ccc(F)cc1)C1C=CS(=O)(=O)C1 (stereo unspecified) | inactive |
| C/C(CC(=O)Nc1cccc(C(F)(F)F)c1)=N\NC(=O)c1ccncc1 | inactive |
| Nc1ccc(-c2c3ccccc3nc3ccccc23)cc1 | inactive |
| O=C(Nc1ccccc1C(=O)Nc1ccccc1C(=O)O)c1ccccc1 | inactive |
| O=C(CN1C(=O)NC2(CCCCC2)C1=O)Oc1ccc2c(C(F)(F)F)cc(=O)oc2c1 | inactive |
| Cc1c(CCC(=O)O)c(=O)oc2c(C)c3occ(-c4ccc(Cl)cc4)c3cc12 | inactive |
| O=C(COc1ccc(Br)cc1)NNC(=O)c1ccc(-n2cncn2)c([N+](=O)[O-])c1 | inactive |
| COc1ccc(Nc2cc(C)c3cc(NC(=O)Cc4c(F)cccc4Cl)ccc3n2)cc1 | inactive |
| COc1cccc2sc(N(CCCN(C)C)C(=O)CCS(=O)(=O)c3ccccc3)nc12 | 20 µM (active) |
| CCc1ccc(CN2CCN(c3ncccn3)CC2)cc1 | inactive |
| O=[N+]([O-])c1ccc(Nc2nc(N3CCOCC3)nc(N3CCOCC3)n2)cc1 | inactive |
| C[C@@H]1CCCCO[C@H](CN(C)Cc2ccccc2)[C@@H](C)CN([C@H](C)CO)C(=O)c2cc(NS(=O)(=O)c3ccc(Cl)cc3)ccc2O1 | 35.5 µM (active) |
| COc1ccc(/C=C2\Oc3cc(OCC(=O)N4CCC(C(=O)O)CC4)ccc3C2=O)c(OC)c1 | inactive |
| CC(C)CCN1C(=O)C2(OCCCO2)c2cc(Cl)ccc21 | inactive |
| Cc1cccc2sc(N(CCN3CCOCC3)C(=O)CCS(=O)(=O)c3ccccc3)nc12 | 39.8 µM (active) |
| OC(COC(c1ccc(Cl)cc1)c1ccc(Cl)cc1)CN1CCc2ccccc2C1 (stereo unspecified) | 25.1 µM (active) |
| NC(=O)c1cc2ccc(O)cc2o/c1=N\c1ccccc1 | inactive |
| Cc1ccc(-c2nc(CS(=O)(=O)CC(=O)NCc3ccc4c(c3)OCO4)c(C)o2)cc1 | inactive |
| O=[N+]([O-])c1ccccc1Oc1ncccc1[N+](=O)[O-] | 8.91 µM (active) |
| O=C(Nc1ccccc1Cl)C1C(c2ccccc2)C1(Cl)Cl (stereo unspecified) | inactive |
| COc1ccc(N(CC(=O)Nc2ccccc2Cl)S(=O)(=O)c2ccc(C)cc2)cc1OC | inactive |

| SMILES | Potency |
| --- | --- |
| O=C(Oc1ccc(Cl)c2cccnc12)c1cccnc1 | inactive |
| OC[C@@H]1[C@@H](c2ccccc2)C(c2ccccc2)=NN1c1ccccc1 | inactive |
| O=C1OC(C(=O)Nc2ccc(Cl)c(C(F)(F)F)c2)Cc2ccccc21 (stereo unspecified) | inactive |
| Cc1cccc(/C=N/NC(=O)c2cc(Br)ccc2O)n1 | inactive |
| N=c1n(CCN2CCCC2)c2ccccc2n1CC(O)c1ccc(Cl)c(Cl)c1 (stereo unspecified) | 31.6 µM (active) |
| O=C(O)c1cc2c(cc1NC(=O)C1CCCC1)OCCO2 | inactive |
| Cn1ncc(C#N)c1/N=C/N(Cc1ccccc1)Cc1ccccc1 | inactive |
| CCOc1ccc(-c2ccc(/C=C3/C(=N)N4C=CSC4=NC3=O)o2)c([N+](=O)[O-])c1 | 31.6 µM (active) |
| COc1ccc(O)c(/C=N/NC(=O)CCC(=O)Nc2ccc(F)cc2)c1 | inactive |
| CCCNC(=O)c1cnn2c(C(F)F)cc(-c3ccccc3)nc12 | inactive |
| O=C(NN=C(S)Nc1ccccc1)c1ccc(O)cc1 | inactive |
| COc1ccc(CCNC(=O)c2ccc(CSc3ccccc3)o2)cc1 | inactive |
| Cc1ccc2c(Cl)cc(Cl)c(OCC(=O)OCC(=O)Nc3ccc(C#N)cc3)c2n1 | inactive |
| O=C1NC(=O)/C(=C\c2ccc(OCc3cccc([N+](=O)[O-])c3)cc2)N1 | inactive |
| COc1cccc(C=O)c1OCCCOc1cccc2cccnc12 | 39.8 µM (active) |
| CCn1c(SCC(=O)Nc2cccc(C)c2)nc2nc3c(cc2c1=O)COC(C)(C)C3 | inactive |
| Cc1c(C(=O)c2no[n+]([O-])c2C(=O)c2cnn(C)c2C)cnn1C | 39.8 µM (active) |
| COc1ccc(/N=c2\oc3cc(O)ccc3cc2C(=O)NCC2CCCO2)c(OC)c1 (stereo unspecified) | inactive |
| COc1cc(/C=C2/C(=N)N3N=C(CC(=O)N4CCOCC4)SC3=NC2=O)ccc1OCc1ccccc1 | inactive |
| COC(=O)c1cc(S(=O)(=O)NCC2CCN(Cc3cc(C)ccc3C)CC2)cn1C | inactive |
| Cc1ccc(-c2nnc(Nc3ccc4c(c3)OCO4)c3ccccc23)cc1S(=O)(=O)NC(C)C | inactive |
| COc1ccc2sc(-c3ccccc3OC)c(-c3ccc(OCCN(C)C)cc3)c2c1 | 39.8 µM (active) |
| O=C(c1cccn2c(=O)c3cc(Cl)ccc3nc12)N1CCOCC1 | inactive |

| SMILES | Potency |
| --- | --- |
| CCc1c(-c2ccccc2)nc2nc(C)c(C)nn12 | inactive |
| C=CCO/C(O)=C1\C(C)=NC(SCC(=O)Nc2nccs2)=C(C#N)C1c1ccc(Cl)cc1 (stereo unspecified) | inactive |
| CC(=O)c1sc(-c2ccccc2)cc1NS(=O)(=O)c1ccccc1 | inactive |
| O=S(=O)(Nc1nc2n(n1)C(c1ccc(F)cc1)C=C(c1ccccc1)N2)c1ccc(Cl)cc1 (stereo unspecified) | inactive |
| Cc1ccc(NC(=O)CSc2nc3nc(O)cc(O)c3s2)c(Br)c1 | inactive |
| O=c1nc2c(O)cccn2c2c1c(O)nc1ccccc12 | inactive |
| CCOC(=O)c1cc2c(=Cc3ccc(N(C)C)cc3)c3ccccc3n2[n+]1C | 13.4 µM (active) |
| O=C(CSc1ccccn1)N1CCN(c2ncc(C(F)(F)F)cc2Cl)CC1 | inactive |
| CC(=O)Oc1ccc2cc(-c3ccccc3)c(=O)oc2c1 | inactive |
| O=C(NCc1cccc(C(F)(F)F)c1)c1cccc2c1C(=O)c1ccc(N3CCC(Cc4ccccc4)CC3)cc1S2(=O)=O | inactive |
| O=C(NCc1ccc2c(c1)OCO2)c1nc(S(=O)(=O)Cc2ccccc2F)ncc1Cl | 20 µM (active) |
| CN(C)CC(O)c1ccc(C=Cc2ccc(Cl)cc2)cc1 (stereo unspecified) | 31.6 µM (active) |
| Cc1c(Br)c(=O)oc2c(Br)c(O)c(O)cc12 | inactive |
| CC(C)N(C(=O)[C@H]1CC(CC(=O)NCc2cccc(C(F)(F)F)c2)C(=O)N2CCc3c([nH]c4ccccc34)[C@]12C)C(C)C (stereo partly specified) | 39.8 µM (active) |
| CN(C)C(=O)CCc1ccc2c3c([nH]c2c1)[C@]1(C)[C@@H](C(=O)N2CCCCC2)C[C@H](CC(=O)NCC24C[C@H]5C[C@@H](C2)C[C@@H](C4)C5)C(=O)N1CC3 | 39.8 µM (active) |
| C[C@H](CO)N1C[C@H](C)[C@@H](CN(C)S(=O)(=O)c2ccc(-c3ccccc3)cc2)OCc2cn(nn2)CCCC1=O | inactive |
| Cc1cc(-c2ccc(Br)s2)nc(-n2cccc2)n1 | inactive |
| O=C(CCl)N(c1ccccc1)c1ccccc1 | 7.52 µM (active) |
| CCC(C(=O)NCCc1ccccc1)c1ccccc1 (stereo unspecified) | inactive |
| CSc1ccccc1C(=O)NCc1nc(-c2cccc(NC(=O)c3ccoc3C)c2)oc1C | 25.1 µM (active) |
| Cc1cccc2c3c([nH]c12)CCNC3 | inactive |
| Cc1ccccc1OCC(=O)Nc1cccc(Cl)c1C | inactive |
| CCOC(=O)c1cc2c(=O)n3ccccc3nc2n(Cc2ccco2)/c1=N\C(=O)c1ccc(F)cc1 | inactive |

| SMILES | Potency |
| --- | --- |
| Cn1c(COc2ccc(C(=O)O)cc2)nc2ccccc21 | inactive |
| CC(=O)c1cnc(SCc2ccc(Cl)cc2)nc1C | inactive |
| Oc1ccc(Br)cc1C1Nc2ccccc2S1 (stereo unspecified) | inactive |
| O=C1c2cccc3cc([N+](=O)[O-])cc(c23)C(=O)N1CC1CCCO1 (stereo unspecified) | inactive |
| O=C(Nc1nc[nH]n1)c1cccc(S(=O)(=O)N2CCOCC2)c1 | inactive |
| Cc1ccc(-c2nnn3c2nc(NCCc2ccc(S(N)(=O)=O)cc2)c2ccccc23)cc1 | inactive |
| O=C(O)c1ccc2c(c1)C(=O)N(c1ccc(/C=C/C(=O)c3ccccc3)cc1)C2=O | inactive |
| CCn1c(=O)c(C(=O)NCc2ccc3c(c2)OCO3)c(O)c2ccccc21 | inactive |
| c1cncc(-c2nc(N3CCOCC3)c3c4c(sc3n2)CCC4)c1 | inactive |
| COc1ccccc1C1C=C(c2ccc(Cl)cc2)Nc2nc(N3C(=O)CCC3=O)nn21 (stereo unspecified) | inactive |
| COC(=O)c1ccc(NC(=O)c2c(NCc3ccc(C)o3)sc3c2CCCC3)cc1 | 35.5 µM (active) |
| COC(=O)Cc1c(C)c2cc3c(c(C)c2oc1=O)OCN(CCc1ccccc1F)C3 | inactive |
| COC(=O)C1=CN(Cc2ccc(OC)c(OC)c2)C=C(C(=O)OC)C1c1cccc(OC)c1OC | inactive |
| CCCCN=C(S)NNc1c(Cl)cc(Cl)cc1Cl | inactive |
| Clc1ccc(C(c2ccccc2)c2c[nH]c3ccccc23)s1 (stereo unspecified) | 31.6 µM (active) |
| Cc1cc(NC2CCCCC2)n2c(n1)nc1ccccc12 | inactive |
| O=C(CN1C(=O)c2cccc3cccc1c23)Nc1ccccc1 | inactive |
| CCOc1ccccc1NC(=O)/C=C/C(N)=O | 39.8 µM (active) |
| Cc1cccc(C)c1NC(=O)Cn1nnc(-c2ccc(N3CCOCC3)cc2)n1 | 39.8 µM (active) |
| COc1cccc2sc3cc(NCCCN4CCOCC4)ccc3c(=O)c12 | inactive |
| CCc1ccc(C(=O)c2cc3ccc(O)cc3oc2=O)cc1 | inactive |
| O=C1C(Nc2ccccc2)=C/C(=N/S(=O)(=O)c2cccs2)c2ccccc21 | 8.91 µM (active) |
| COc1ccc(-c2nc(CN3CCC(C(=O)NC4CCCc5ccccc54)CC3)c(C)o2)cc1OC (stereo unspecified) | inactive |

| SMILES | Potency |
| --- | --- |
| O=C1/C(=C\NCc2ccccn2)c2ccccc2C(=O)N1c1ccccc1Cl | inactive |
| CCN(CC)c1ccc(/C=C(\C#N)C(=O)NCc2ccccc2)cc1 | inactive |
| CC(C)c1ccc(NC(=O)Nc2nc(C(N)c3ccccc3Cl)cs2)cc1 (stereo unspecified) | 35.5 µM (active) |
| Cc1nc2c(c(C)nn2-c2ccccc2)c(C)c1C | inactive |
| CCCCn1c(=O)nc2n(-c3ccccc3)c3ccccc3cc-2c1=O | inactive |
| Cc1cc(C(=O)NNC(=O)c2ccc(C(F)(F)F)cc2)no1 | inactive |
| COc1cc2c(cc1OC)C(c1ccccc1)N(C(=O)CCl)CC2 (stereo unspecified) | 25.1 µM (active) |
| O=S(=O)(NCCc1cccs1)c1ccc(Br)cc1 | inactive |
| COc1cccc(/C=C2\SC(=S)N(CCC(=O)NNC(=O)c3ccccc3OC)C2=O)c1 | inactive |
| CN(C)c1ccc(/C=N/NC(=O)c2nnn(-c3nonc3N)c2COc2ccc(F)cc2)cc1 | inactive |
| CCN1CCN(Cc2ccc(NC(=O)c3ccc(C)c(NC(=O)c4cccc5[nH]ccc45)c3)cc2C(F)(F)F)CC1 | 35.5 µM (active) |
| CCN1C(=O)c2cccc3c(Cl)ccc(c23)C1=O | inactive |
| NNC(=O)c1sccc1OCc1ccc(Cl)cc1Cl | inactive |
| CCN(CC)c1ccc(/C=C2\CCC(/C=N/NC(=O)c3ccc(=O)n(C)c3)=C2N2CCOCC2)cc1 | inactive |
| O=C1CCC([N+](=O)[O-])C(c2ccc3c(c2)OCO3)N1 (stereo unspecified) | inactive |
| CCCc1c(C(=O)N/N=C/c2ccc(OCc3ccc(F)cc3)cc2)nnn1-c1nonc1N | inactive |
| COc1ccc(N/C=C2/C(=O)N(c3cccc(C)n3)C(=O)c3ccccc32)c(OC)c1 | inactive |
| CCOC(=O)C1=C(O)c2ccccc2C(=O)/C1=C\c1ccc(C)cc1 | 39.8 µM (active) |
| CC(C)(C)c1ccc(C(=O)N2CCC(=O)N([C@H](COCc3ccccc3)Cc3ccccc3)CC2)cc1 | 35.5 µM (active) |
